According to the supplement of paper PMC5919970:
Structures can show the parent of a compound that is named as a salt. The full ranking holds about 2,000 compounds; the median of “fractional viability relative to vehicle” is about 0.92, and the lowest 2% start at about 0.11. This excerpt belongs to a sample that is enriched for the lowest values.

System: TYKNU
Assay: fractional viability relative to vehicle; TYKNU is a high-grade serous ovarian cancer line; higher = less growth inhibition
Conditions: 72 h, genotype: OPA1 knockout (sgOPA1 #2)
Summary of the method: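 TYKNU control cells or lentiCRISPRv2 knockout derivatives were seeded at 500 cells per well into drug-stamped 384-well plates holding a ~2100-compound library at 2 or 10 μM, in duplicate. Cells were grown at 37 °C in 5% CO2 in RPMI 1640 with 10% FBS, and drug treatment lasted 72 h. Viability was read by Cell Titer Glo luminescence. Duplicate treatment wells were averaged and normalised to duplicate control wells from the same plate position.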

| SMILES | fractional viability (2uM) | fractional viability (10uM) |
| --- | --- | --- |
| CN(C)CCOc1ccc(-c2nc(-c3ccncc3)c(-c3ccc4c(c3)CC/C4=N\O)[nH]2)cc1 | 0.833 | 0.0595 |
| NC(CO)(CO)CO [Trometamol] | 0.883 | 0.842 |
| CC(=O)[C@@]1(O)CC[C@H]2[C@@H]3CCC4=CC(=O)CCC4=C3[C@@H](c3ccc(N(C)C)cc3)C[C@@]21C [Ulipristal] | 0.841 | 1.07 |
| O=C(CCCCCCC(=O)Nc1ccc([C@H]2O[C@@H](CSc3nc(-c4ccccc4)c(-c4ccccc4)o3)C[C@@H](c3ccc(CO)cc3)O2)cc1)NO [Tubacin] | 1.06 | 0.628 |
| O=C(COc1ccc(Cl)cc1)NC1CCC(NC(=O)COc2ccc(Cl)cc2)CC1 (stereo not drawn) [ISRIB (trans-isomer)] | 1.09 | 0.976 |
| C=C1C(=O)O[C@H]2[C@H]1CC/C(C)=C/CC[C@@]1(C)O[C@@H]21 [(-)-Parthenolide] | 0.557 | 0.0743 |
| CCC[C@H](N[C@H]1CCc2cc(F)cc(F)c2C1)C(=O)Nc1cn(C(C)(C)CNCC(C)(C)C)cn1 | 0.786 | 0.87 |
| O=C(O)CCNC(=O)c1ccccc1 [Betamipron] | 1.14 | 0.982 |
| COc1nccc(-c2c(-c3ccc(F)cc3)ncn2C2CCC(O)CC2)n1 (configuration not stated) | 0.999 | 0.786 |
| CC(=O)Nc1ccccc1 [Acetanilide] | 0.946 | 0.905 |
| Cc1coc2c1C(=O)C(=O)c1c-2ccc2c1CCCC2(C)C [Tanshinone IIA] | 0.599 | 0.327 |
| COc1cc(-c2cc(-c3ccc(N4CCNCC4)cc3)cnc2C)cc(OC)c1OC | 0.878 | 0.835 |
| O=C(O)C(Cc1c[nH]c2ccccc12)N1C(=O)c2ccccc2C1=O (configuration not stated) | 0.905 | 0.771 |
| CCCCc1oc2ccccc2c1C(=O)c1cc(I)c(OCCN(CC)CC)c(I)c1 [Amiodarone HCl] | 0.994 | 0.867 |
| O=C(/C=C/c1ccc2ccccc2n1)c1ccncc1 | 0.472 | 0.11 |
| CO[C@@H](C(=O)N1Cc2[nH]nc(NC(=O)c3ccc(N4CCN(C)CC4)cc3)c2C1)c1ccccc1 | 0.964 | 0.815 |
| CC(C)(C)NS(=O)(=O)c1cncc(-c2cc(F)c3nc(N)nn3c2)c1 | 1.04 | 1.06 |
| Cc1ccc(S(=O)(=O)/C=C/C#N)cc1 | 0.121 | 0.09 |
| Cc1cncc(CN2CCC(=C3c4ccc(Cl)cc4CCc4cccnc43)CC2)c1 [Rupatadine Fumarate] | 1.06 | 0.915 |
| CC(C)(C)NCC(O)COc1cccc2c1CCC(=O)N2 (configuration not stated) [Carteolol HCl] | 0.973 | 0.93 |
| CCN(CC)CCCC(C)Nc1nc(C)cc(Nc2ccc3nc(C)cc(N)c3c2)n1 (configuration not stated) | 0.891 | 0.898 |
| CCCC(=O)Nc1cccc(NC(=O)c2ccccc2Br)c1 | 1 | 1.07 |
| COc1cc2ncnc(Sc3nnc(C)s3)c2cc1OC | 0.789 | 0.16 |
| CCn1c(=O)c(-c2ccc(-c3cncs3)cc2Cl)cc2cnc(Nc3ccc(N4CCN(C)CC4)cc3)nc21 | 0.914 | 0.64 |

| SMILES | fractional viability (2uM) | fractional viability (10uM) |
| --- | --- | --- |
| Cc1nc(N(C)C(=O)Cc2ccc(-c3ccccn3)cc2)sc1S(N)(=O)=O [Pritelivir (BAY 57-1293)] | 0.924 | 0.791 |
| O=C(c1cncc(Br)c1)N1CCC(N2CCCC2)CC1 | 0.797 | 0.838 |
| C[C@H](NC(=O)/C(C#N)=C/c1cccc(Br)n1)c1ccccc1 | 0.867 | 0.0926 |
| NC[C@@](O)(c1ccc(Cl)cc1)c1ccc(-c2cn[nH]c2)cc1 | 0.858 | 0.87 |
| CNCc1ccc(C)c(NC(=O)c2ccc(Nc3nc(-c4ccccc4)c4ccccc4n3)cc2)c1 | 1.13 | 0.134 |
| N#C/C(=C1/SC[C@@H](c2ccc(Cl)cc2Cl)S1)n1ccnc1 [Luliconazole] | 0.989 | 0.818 |
| CCCCCCCc1ccc(CCc2cccc(O)c2C(=O)O)cc1 | 0.96 | 0.73 |
| C=CC(=O)Nc1cccc(Nc2nc(Nc3ccc(N4CCN(C(C)=O)CC4)cc3OC)ncc2C(F)(F)F)c1 | 0.781 | 0.431 |
| COc1ccc(-c2cnc3c(-c4cccc5ncccc45)cnn3c2)cc1 | 1.15 | 1.2 |
| O=C(O)c1ccccc1 [Benzoic Acid] | 0.885 | 0.957 |
| O=C(O)c1ccccc1C(=O)Nc1ccc(-c2ccccc2)cc1 [Kartogenin] | 0.838 | 0.747 |
| COc1ccc2c(c1)CCC1C2CCC2(C)C(NCCCCCCN3C(=O)C=CC3=O)CCC12 (configuration not stated) | 0.747 | 0.738 |
| CS(=O)(=O)c1ccc(-c2nnc(/C=C/c3nnc(-c4ccc(C#N)cc4)o3)n2-c2ccccc2Cl)nc1 | 1.11 | 1.03 |
| OCCn1cc(-c2cnc3nnn(Cc4ccc5ncccc5c4)c3n2)cn1 | 1.09 | 1.14 |
| COc1cccc2c1C(=O)c1c(O)c3c(c(O)c1C2=O)C[C@@](O)(C(C)=O)C[C@@H]3O[C@H]1C[C@H](N)[C@H](O)[C@H](C)O1 [Daunorubicin HCl] | 0.568 | 0.108 |
| COC[C@H](NC(=O)c1cnc(C)s1)C(=O)N[C@@H](COC)C(=O)N[C@@H](Cc1ccccc1)C(=O)[C@@]1(C)CO1 [Oprozomib (ONX 0912)] | 0.153 | 0.136 |
| CCc1cccc(CC)c1NC(=O)N1Cc2[nH]nc(NC(=O)c3ccc(N4CCN(C)CC4)cc3)c2C1 | 1.02 | 0.885 |
| CN1CCN(c2ccc3nc(-c4c(N)c5c(F)cccc5[nH]c4=O)[nH]c3c2)CC1 [Dovitinib (TKI-258, CHIR-258)] | 0.815 | 0.25 |
| Cc1noc(C)c1-c1ccc(-c2cc(C(N)=O)c(NC(N)=O)s2)c(O[C@H]2CCNC2)c1 | 0.847 | 0.778 |
| CNc1cccc(CCOc2ccc3c(c2)CN(CC(F)(F)F)C(=O)[C@H](CC(=O)O)C3)n1 | 0.781 | 0.671 |
| C=CC(=O)Nc1ccc2ncnc(Nc3ccc(OCc4cccc(F)c4)c(Cl)c3)c2c1 | 0.742 | 0.0667 |
| O=C(O)CCCN1CCC(O[C@@H](c2ccc(Cl)cc2)c2ccccn2)CC1 [Bepotastine Besilate] | 1.14 | 0.923 |
| COc1cc2/c(=N/c3ccc(Br)cc3F)nc[nH]c2cc1OCC1CCN(C)CC1 [Vandetanib (ZD6474)] | 1.31 | 0.638 |
| CCOc1nc2cccc(C(=O)O)c2n1Cc1ccc(-c2ccccc2-c2noc(=O)[nH]2)cc1 [Azilsartan] | 0.997 | 1.12 |

| SMILES | fractional viability (2uM) | fractional viability (10uM) |
| --- | --- | --- |
| CC(C)NCCCn1c(Sc2cc3c(cc2I)OCO3)nc2c(N)ncnc21 | 0.428 | 0.48 |
| COc1nc(OCc2cccc(-c3ccccc3)c2C)ccc1CNCCNC(C)=O [PD-1/PD-L1 inhibitor 2] | 0.912 | 0.487 |
| COc1ccc(/C=C\c2cc(OC)c(OC)c(OC)c2)cc1O [Combretastatin A4] | 0.313 | 0.292 |
| Cn1nnc(-c2ccc3c(c2)[nH]c2nc(Cc4ccccc4)nc(NC4CCC(N)CC4)c23)n1 (configuration not stated) | 1.01 | 0.765 |
| CC(C=CC(=O)NO)=CC(C)C(=O)c1ccc(N(C)C)cc1 (configuration not stated) [Trichostatin A (TSA)] | 0.335 | 0.298 |
| N#Cc1c(NC(=O)c2cccc3ccccc23)sc2c1CCCC2 [JNK Inhibitor IX] | 0.428 | 0.386 |
| O=C(O)C1=C[C@@H](O)[C@@H](O)[C@H](O)C1 [Shikimic Acid] | 1.04 | 0.875 |
| CN1CCN(c2ccc3nc(-c4c(N)c5c(F)cccc5[nH]c4=O)[nH]c3c2)CC1 [Dovitinib (TKI258) Lactate] | 0.815 | 0.0801 |
| C=CC(=O)Nc1cccc(Sc2nc(Nc3ccc(N4CCN(C)CC4)cc3)ncc2Cl)c1 | 1.31 | 0.1 |
| CNC(=O)c1ccccc1Oc1nc(Nc2cc(OC)c(OC)c(OC)c2)ncc1Br | 0.717 | 0.828 |
| NC(=O)c1nc(F)cnc1O [Favipiravir (T-705)] | 0.744 | 0.765 |
| O=C(O)CSc1cc(NS(=O)(=O)c2ccc(Br)cc2)c2ccccc2c1O | 0.835 | 0.365 |
| CC(C)[C@H](N)C(=O)OCC(CO)OCn1cnc2c(=O)[nH]c(N)nc21 (some centres not stated) [Valganciclovir HCl] | 0.846 | 0.832 |
| CC(=O)[C@]1(O)Cc2c(O)c3c(c(O)c2[C@@H](O[C@H]2C[C@H](N)[C@H](O)[C@H](C)O2)C1)C(=O)c1ccccc1C3=O [Idarubicin HCl] | 0.56 | 0.0586 |
| CCS(=O)(=O)N1CCN(c2ccc(Nc3ncc(C(N)=O)c(NC4CC4)n3)cc2)CC1 | 0.781 | 0.496 |
| C=CC(=O)Nc1cccc(C)c1Nc1ncc2cc(-c3c(Cl)c(OC)cc(OC)c3Cl)ccc2n1 | 0.676 | 0.37 |
| NS(=O)(=O)NCCNc1nonc1/C(=N/O)Nc1ccc(F)c(Br)c1 | 0.817 | 0.783 |
| CNc1cc(-c2cccc(Cl)c2Cl)nc(N)n1 | 0.476 | 0.368 |
| CCCCC(F)(F)[C@@]1(O)CC[C@H]2[C@@H](CC(=O)[C@@H]2CCCCCCC(=O)O)O1 [Lubiprostone] | 0.935 | 1.03 |
| Cc1cccc(-c2[nH]c(C(C)(C)C)nc2-c2ccc3c(c2)OCO3)n1 | 1.2 | 0.682 |
| CCN1CCN(Cc2ccc(C(=O)Nc3ccc(C)c(Oc4ccc5c(c4)CC(=O)N5)c3)cc2C(F)(F)F)CC1 | 0.782 | 0.462 |
| CS(=O)(=O)N1CCN(Cc2cc3nc(-c4cccc5[nH]ncc45)nc(N4CCOCC4)c3s2)CC1 | 0.824 | 0.658 |
| COc1ncc(-c2ccc3nccc(-c4ccnnc4)c3c2)cc1NS(=O)(=O)c1ccc(F)cc1F | 0.354 | 0.0636 |
